Test results published in PubChem BioAssay AID504339 (National Center for Advancing Translational Sciences (NCATS), 2011).
About 17,000 (4.4%) of roughly 390,000 compounds were called active. Roughly 8% stayed inconclusive and do not appear here. The sample as a whole holds a higher share of actives than the screen did. A number with no mark means an inactive call. Calls come from the whole dose curve; as a rule, active = well fitted inhibition curve with a large enough effect; inconclusive = small, poorly fitted or top-dose-only effect; inactive = no such curve, though single readings can be large or run the other way.

Target: Lysine-specific demethylase 4A (Homo sapiens) (UniProt O75164)
Sequence (O75164 whole entry, looked up, the tested form may be a part): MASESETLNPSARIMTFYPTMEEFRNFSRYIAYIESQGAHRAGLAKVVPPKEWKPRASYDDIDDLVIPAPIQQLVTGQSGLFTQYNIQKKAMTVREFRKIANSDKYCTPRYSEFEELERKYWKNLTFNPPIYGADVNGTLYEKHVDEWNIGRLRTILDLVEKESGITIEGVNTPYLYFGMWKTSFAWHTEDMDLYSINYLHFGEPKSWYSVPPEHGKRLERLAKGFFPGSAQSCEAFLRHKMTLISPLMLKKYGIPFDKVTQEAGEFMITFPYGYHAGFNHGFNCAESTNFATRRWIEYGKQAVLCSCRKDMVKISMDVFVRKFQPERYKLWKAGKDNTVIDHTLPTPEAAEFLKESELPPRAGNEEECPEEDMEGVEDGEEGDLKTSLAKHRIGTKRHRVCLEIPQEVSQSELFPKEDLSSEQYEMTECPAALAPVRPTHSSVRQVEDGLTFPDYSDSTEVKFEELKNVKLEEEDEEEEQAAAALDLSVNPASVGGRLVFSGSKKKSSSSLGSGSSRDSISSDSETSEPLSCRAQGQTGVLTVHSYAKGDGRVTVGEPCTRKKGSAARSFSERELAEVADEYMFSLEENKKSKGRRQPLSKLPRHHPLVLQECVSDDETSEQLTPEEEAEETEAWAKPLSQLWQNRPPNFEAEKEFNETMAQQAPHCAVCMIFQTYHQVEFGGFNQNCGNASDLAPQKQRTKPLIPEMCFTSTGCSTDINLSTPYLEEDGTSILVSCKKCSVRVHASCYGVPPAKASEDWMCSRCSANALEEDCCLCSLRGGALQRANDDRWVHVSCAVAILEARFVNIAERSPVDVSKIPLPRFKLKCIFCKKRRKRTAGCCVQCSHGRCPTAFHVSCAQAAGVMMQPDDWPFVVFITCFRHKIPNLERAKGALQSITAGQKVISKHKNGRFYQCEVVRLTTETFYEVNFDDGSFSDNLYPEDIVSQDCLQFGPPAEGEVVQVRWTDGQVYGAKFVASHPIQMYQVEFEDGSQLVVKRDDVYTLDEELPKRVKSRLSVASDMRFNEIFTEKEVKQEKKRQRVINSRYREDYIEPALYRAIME
Experiment: qHTS Assay for Inhibitors of JMJD2A-Tudor Domain; note: nearly all actives have a fitted effect of over 50% in size
Conditions: AlphaScreen JMJD2A-Tudor / H3K4me3 peptide binding; series mostly up to 114 µM; activity change, negative = inhibition: at the top concentration
% is set by controls: 0 for no effect and ±100 for the full control effect; potency is the fitted concentration of half-maximal effect.

Row | Structure (SMILES) | activity change, negative = inhibition [%] | Potency
1 | Cc1ccc(Nc2nnc(-c3ccc(C)c(S(=O)(=O)N4CCCCC4)c3)c3ccccc23)cc1 | -1.31 | –
2 | Brc1ccc(OCCn2ccnc2)cc1 | -22.5 | –
3 | COc1cccc(OCCn2c(-c3ccc(Br)cc3)nc3ccccc3c2=O)c1 | 18.7 | –
4 | Cc1cc(C(=O)OCC(=O)Nc2nnc(C(C)C)s2)c2ccccc2n1 | -14.8 | –
5 | Cc1cccc(N2CCN(Cc3c(C)n(C)n(-c4ccccc4)c3=O)CC2)c1C | -8.21 | –
6 | Cc1ccc(-c2nc(Cn3c(=O)cc(-c4ccccc4)c4c(C)nn(C)c43)c(C)o2)cc1 | -23 | –
7 | CCc1cc2c(cc3c(=O)n(CC(=O)NCCc4ccc(OC)c(OC)c4)ncn32)s1 | – | 89.1 µM (active)
8 | O=C(Oc1ccc([N+](=O)[O-])cc1)c1ccc2ccccc2n1 | – | 28.2 µM (active)
9 | O=S(=O)(c1ccc(Br)cc1)c1nnn2c1nc(NC1CCCCCC1)c1sccc12 | -9.52 | –
10 | O=C(NNC(=O)c1cccnc1)Nc1ccccc1 | -1.69 | –
11 | Cc1ccc(C2=C/C(=C\c3cccnc3)C(=O)O2)cc1 | -18.6 | –
12 | CCc1nn(CC(=O)N2CCN(c3ccc(Cl)cc3)CC2)c(=O)c2cc3occc3n12 | -32.2 | –
13 | O=C(NCCN1C(=O)C2C3C=CC(C3)C2C1=O)Nc1ccccn1 (stereo unspecified) | -10.6 | –
14 | COc1ccc(-n2c(C)cc(C(=O)COC(=O)c3cc(OC)c(OC)cc3NC(=O)c3cccs3)c2C)cc1 | -16.8 | –
15 | COc1cccc(C(=O)NC2=NC(c3ccc(N(C)C)cc3)CC(=O)N2)c1 (stereo unspecified) | -21.2 | –
16 | CCc1ccc2c(c1)C1(NN=C(c3ccccc3)S1)C(=O)N2 (stereo unspecified) | – | 56.2 µM (active)
17 | COc1ccc(C2=NC(c3ccncc3)=Nc3ccc(Br)cc3N2)cc1 | – | 44.7 µM (active)
18 | O=C(c1ccc2c(c1)N(Cc1ccc(Cl)cc1)C(=O)c1ccccc1S2(=O)=O)N1CCCCC1 | -14.8 | –
19 | CN(c1ccc2nc3ccccc3c(=O)n2n1)C1CCCCC1 | 4.35 | –
20 | O=C(CSc1cccc2cccnc12)N/N=C/c1cccnc1 | -4.86 | –
21 | CCN(CCCNC(=O)Cn1ncc2c([nH]c3ccccc32)c1=O)c1cccc(C)c1 | -24.8 | –
22 | O=C(CNC(=O)COc1ccccc1)NCCc1ccccn1 | -15.4 | –

Row | Structure (SMILES) | activity change, negative = inhibition [%] | Potency
23 | NNC(=O)CSc1nnc(-c2ccccc2)n1-c1ccccc1 | -15.9 | –
24 | CCCc1cc(-c2n[nH]c(=S)n2Cc2ccccc2)cs1 | -26 | –
25 | Cc1ccc(Cl)cc1-n1ncc2c(N3CCC(C(N)=O)CC3)ncnc21 | -7.65 | –
26 | CN1/C(=C\C=C2\N=C(c3ccc(F)cc3)OC2=O)C(C)(C)c2ccccc21 | – | 56.2 µM (active)
27 | O=C(Nc1ccc(CN2CCOCC2)cc1)c1cc(Cl)ccc1Cl | 8.97 | –
28 | COc1cc(/C=C2\Oc3ccc(C#Cc4ccc(O)cc4)cc3C2=O)cc(OC)c1 | – | 89.1 µM (active)
29 | Fc1ccc(-c2nc(Nc3cccc(Cl)c3)nc3c2COc2ccccc2-3)cc1 | -17.9 | –
30 | CC(=O)N1CCN(CC(c2ccccc2)c2ccccc2)CC1 | -9.23 | –
31 | CCOCCn1ccc2c(OCC(=O)NCc3ccc(C)cc3)cccc2c1=O | -9.74 | –
32 | Cc1cc(C)nc(N(C#N)CC(=O)Nc2ccccc2)n1 | -7.56 | –
33 | COc1ccc(-c2noc(CSc3nnc(-c4ccccc4)n3-c3ccc(F)cc3)n2)c(OC)c1 | -32.3 | –
34 | Cc1ccccc1NC(=O)Cn1cc(C(=O)c2cccs2)c2ccccc21 | 9.97 | –
35 | CCCCOc1ccc(CN2C(=O)C(=O)c3cc(Br)cc(C)c32)cc1OC | – | 14.1 µM (active)
36 | Cc1nnc(NCc2ccccc2)c2c1nnn2Cc1ccc(F)cc1 | -13.8 | –
37 | Cc1ccc(-c2nnc(SCc3ccccc3C)o2)cc1 | 150 | –
38 | CCCC12CN3CC(C)(CN(C1)C3c1ccccc1Cl)C2=O (stereo unspecified) | 2.75 | –
39 | CCC(C)c1ccc2oc(-c3ccc(NC(=O)c4cc5ccccc5o4)cc3)nc2c1 (stereo unspecified) | -14.5 | –
40 | COC(=O)c1ccc(COc2ccc(/C=C/C(=O)c3ccc(OC)c(CSCC(=O)O)c3)cc2OC)cc1 | – | 50.1 µM (active)
41 | CCn1c(Cc2cccs2)nnc1SCC(=O)c1ccc(C)cc1 | -28.2 | –
42 | O=c1cc(CO)oc(C(Nc2cccc(C(F)(F)F)c2)c2ccccn2)c1O (stereo unspecified) | – | 56.2 µM (active)
43 | CCc1nnc2c3ccccc3nc(N3CCN(c4ccc(C)cc4C)CC3)n12 | -20.1 | –
44 | CCOC(=O)c1cc(OC(=O)c2ccccc2Cl)n(-c2ccccc2)n1 | -17.1 | –

Row | Structure (SMILES) | activity change, negative = inhibition [%] | Potency
45 | CC(=O)c1ccc(N2CCN(C3C(=O)c4ccccc4N3C(C)=O)CC2)cc1 (stereo unspecified) | -15.3 | –
46 | Cc1ccccc1CN1C[C@@H]2C[C@@H](c3cn(C)nc3-c3ccccc3)N3CCC[C@@]23C1=O | – | 63.1 µM (active)
47 | O=C(Cn1cc(SCc2cccc(Cl)c2)c2ccccc21)N1CCCCC1 | 8.06 | –
48 | CCOC(=O)N1CCc2c(sc3c2c(=O)n(Cc2ccccc2)c(=O)n3CC(=O)Nc2cccc(C)c2)C1 | -3.97 | –
49 | N#Cc1ccc(OC2=NS(=O)(=O)c3ccccc32)cc1 | -12.8 | –
50 | Cc1ccc(SCC(=O)N2CCN(c3ccc(F)cc3)CC2)cc1 | -0.685 | –
51 | COc1ccccc1NC(=O)C(=O)c1cc(C)n(-c2ccccc2F)c1C | -23.5 | –
52 | COc1cc(C)ccc1OCCSc1nc2ccc(NC(=O)c3ccc(C)cc3)cc2s1 | 5.63 | –
53 | CSc1ccc(S(=O)(=O)NCc2ccc(Cl)cc2)cc1 | 14.7 | –
54 | O=C(Nc1ccc(F)cc1F)c1cnn(-c2ccc(F)cc2)c1-n1cccc1 | 10.7 | –
55 | O=C(NCC(c1cccnc1)N1CCc2ccccc21)c1cccc(C(F)(F)F)c1 (stereo unspecified) | -7.89 | –
56 | Cc1ccc(Cn2c(=O)n(-c3ccc(C)cc3)c(=O)c3c2c2cc(C)ccc2n3C)cc1 | -17.2 | –
57 | CCOC(=O)c1cnc(SCC(=O)Nc2ccccc2C(=O)OC)nc1N | -14.7 | –
58 | Cc1cc(C)n2ncc(C(=O)N3CCCC3)c2n1 | -14.2 | –
59 | O=C(Nc1nc2c(s1)CCCC2)c1ccccc1F | -14.9 | –
60 | COC(=O)c1ccc(NCc2cc(O)ccc2O)cc1 | – | 5.62 µM (active)
61 | Cc1cnc(NC(=O)c2ccccn2)s1 | – | 56.2 µM (active)
62 | CCc1ccccc1NC(=O)c1ccc(F)c(S(=O)(=O)NC2CCCCCC2)c1 | -4.28 | –
63 | O=C(Nc1cccc2cccnc12)C(F)(F)F | -4.79 | –
64 | COc1ccc(C2C(C(C)=O)=C(O)C(=O)N2CCc2c[nH]c3ccccc23)cc1 (stereo unspecified) | -13.8 | –
65 | CCN1CCN(CCCCOc2ccccc2F)CC1 | – | 0.794 µM (active)
66 | Cc1ccc(Cl)cc1N1CCN(C(=O)c2cccn3c(=O)c4cc(Cl)ccc4nc23)CC1 | -21 | –
